Autofluor counter = compound fluorescence in toxin protease inhibitor counterscreen; 360,000 compounds, 3.1% hits; fluorescence intensity (no concentration beside the values); AID 624483; compound autofluorescence counterscreen, microsphere flow cytometry; active compounds read high; in the data active = fluorescence intensity above about 16000; inconclusive = no clear call, values can overlap the other calls
BoNT-F LC inh = BoNT/F light chain protease inhibitors, primary screen, biochemical, flow cytometry, MLPCN library. Botulinum neurotoxin type F light chain protease (Clostridium botulinum). Multiplex microsphere protease cleavage assay. inhibition, % at 10 µM. 360,000 compounds, 0.22% hits; in the data active = inhibition above about 35%, passing the limit was not always enough; inconclusive = no clear call, values can overlap the other calls
MazEF act = activators of E. coli MazEF toxin-antitoxin RNase, primary screen, biochemical, fluorescence, uHTS; Endoribonuclease toxin MazF (Escherichia coli (strain K12)), P0AE70; FAM/BHQ RNA-DNA oligo cleavage fluorescence, 5 h; activation, % at 20 µM; 350,000 compounds, 0.32% hits; AID 504720, 2011; in the data active = activation above about 50%
Anthrax LF inh2 = Bacillus anthracis LF protease inhibitors, primary screen, biochemical, multiplex microsphere, MLPCN library; Lethal factor (Bacillus anthracis), P15917; AID 588501, 2011; 360,000 compounds, 0.12% hits; multiplex microsphere protease cleavage assay; inhibition, % at 10 µM
Target sequence (P15917 whole entry, looked up): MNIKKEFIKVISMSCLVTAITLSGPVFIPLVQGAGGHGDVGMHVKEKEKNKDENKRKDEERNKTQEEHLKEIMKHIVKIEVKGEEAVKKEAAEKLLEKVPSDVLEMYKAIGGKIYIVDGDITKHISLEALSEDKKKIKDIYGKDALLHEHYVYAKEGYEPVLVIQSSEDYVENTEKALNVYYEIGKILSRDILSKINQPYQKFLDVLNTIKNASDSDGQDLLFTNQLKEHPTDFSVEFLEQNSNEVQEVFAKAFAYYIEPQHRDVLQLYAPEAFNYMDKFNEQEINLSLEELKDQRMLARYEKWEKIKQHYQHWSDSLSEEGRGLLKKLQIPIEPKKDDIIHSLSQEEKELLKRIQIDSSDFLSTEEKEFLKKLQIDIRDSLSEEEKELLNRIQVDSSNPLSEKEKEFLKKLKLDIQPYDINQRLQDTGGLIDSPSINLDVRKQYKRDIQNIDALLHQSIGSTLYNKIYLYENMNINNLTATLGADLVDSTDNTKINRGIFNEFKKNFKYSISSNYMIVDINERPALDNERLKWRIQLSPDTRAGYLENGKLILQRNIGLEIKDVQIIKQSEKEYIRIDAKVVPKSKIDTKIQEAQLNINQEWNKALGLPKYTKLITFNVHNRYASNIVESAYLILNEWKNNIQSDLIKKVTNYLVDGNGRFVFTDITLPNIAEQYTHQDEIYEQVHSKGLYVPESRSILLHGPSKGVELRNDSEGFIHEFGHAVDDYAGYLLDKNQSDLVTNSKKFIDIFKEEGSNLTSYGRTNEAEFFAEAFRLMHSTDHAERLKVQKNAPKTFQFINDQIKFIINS
BoNT A protease = BoNT/A light chain protease inhibitors, primary screen, biochemical, flow cytometry, MLPCN library | Botulinum neurotoxin type A light chain protease (Clostridium botulinum A str. ATCC 3502) | multiplex microsphere protease substrate cleavage | inhibition, % at 10 µM | 360,000 compounds, 0.17% hits | AID 588499, 2011
BoNT-A LC CP1 = BoNT/A light chain protease inhibitors, confirmation, biochemical, flow cytometry, cherry pick 1; 720 compounds, 3% hits; shares compounds with BoNT-F LC inh; inhibition, % at 10 µM; AID 602139, 2011; multiplex microsphere protease assay; in the data active = inhibition above about 32%
BoNTF LC inh 1 = BoNT/F light chain protease inhibitors, confirmation, biochemical, flow cytometry, cherry pick 1; shares compounds with BoNT-F LC inh; multiplex microsphere protease cleavage assay; inhibition, % at 10 µM; 720 tested, under 10 active; call rule not given here
LF protease CP1 = Bacillus anthracis LF protease inhibitors, confirmation, biochemical, multiplex microsphere, cherry pick 1; 720 tested, under 10 active; inhibition, % at 10 µM; AID 602142, 2011; multiplex microsphere protease cleavage assay; shares compounds with BoNT-F LC inh; call rule not given here
Each line names hits and unclear results; the compound was inactive in the other large screens (follow-up assays come after a bar, where shown). Shown are actives, neighbours in structure and some others; about 3.6% of the full set was active somewhere. Rule as the data show it, unless noted: active = inhibition above about 30%; inconclusive = no clear call, values can overlap the other calls; inactive = below that.

Cc1ccc(CNC(=O)CN2NS(=O)(=O)c3ccccc3C2=O)cc1	none
CC(C)(C)CC(C)(C)NC1=CC(=O)OC12CCCCC2	none
COc1ccc(S(=O)(=O)N2CCSC2C)cc1C (stereo not given)	BoNT-F LC inh 43.7 | BoNT-A LC CP1 inactive | BoNTF LC inh 1 inactive | LF protease CP1 inactive
CCNC(=O)COc1ccc2ccccc2c1	none
Nc1nnnn1/N=C/c1ccc(O)cc1	none
Cn1cnnc1SCC(=O)Nc1ccc(S(N)(=O)=O)cc1	BoNT-F LC inh 37.4, Anthrax LF inh2 33.8 | BoNT-A LC CP1 inactive | BoNTF LC inh 1 inactive | LF protease CP1 inactive
O=C(Nc1cnn(Cc2ccccc2)c1)c1cc2nc(-c3ccco3)cc(C(F)(F)F)n2n1	none | BoNT-A LC CP1 inactive | BoNTF LC inh 1 inactive | LF protease CP1 inactive
COc1ccc(C)cc1N(CC(=O)N1CCOCC1)S(C)(=O)=O	BoNT-F LC inh 35.7 | BoNT-A LC CP1 inactive | BoNTF LC inh 1 inactive | LF protease CP1 inactive
CC1CCCN(S(=O)(=O)c2ccc3c(c2)OCCO3)C1 (stereo not given)	none
Cc1nn(C)cc1NC(=O)c1cc2nc(-c3ccco3)cc(C(F)(F)F)n2n1	none | BoNT-A LC CP1 inactive | BoNTF LC inh 1 inactive | LF protease CP1 inactive
FC(F)(F)c1ccc(CNCCc2ccc3c(c2)OCO3)cc1	BoNT-F LC inh 71.4 | BoNT-A LC CP1 inactive | BoNTF LC inh 1 inactive | LF protease CP1 inactive
Cc1ccc(OCCNC(=O)c2ccccc2O)cc1	BoNT-F LC inh 36 | BoNT-A LC CP1 inactive | BoNTF LC inh 1 inactive | LF protease CP1 inactive
CCC(=O)NCc1ccc2[nH]c(C)cc2c1	none | BoNT-A LC CP1 inactive | BoNTF LC inh 1 inactive | LF protease CP1 inactive
CCC(C)(C)n1nnnc1C(C(C)C)N(Cc1ccco1)Cc1cc2cc3c(cc2[nH]c1=O)OCO3 (stereo not given)	BoNT-F LC inh 37.9, BoNT A protease 32.8 | BoNT-A LC CP1 inactive | BoNTF LC inh 1 inactive | LF protease CP1 inactive
COc1ccc(CC(=O)NCc2ccc3c(c2)cc(C)n3C)cc1	BoNT A protease 91.3 | BoNT-A LC CP1 inactive | BoNTF LC inh 1 inactive | LF protease CP1 inactive
CN(CCc1ccccc1)c1cc2c(c3c1ccn3C)C1CCC2O1 (stereo not given)	none (no result: MazEF act)
CCOC(=O)c1cnc2c(C(=O)OCC)cnn2c1N	BoNT-F LC inh inconclusive, Anthrax LF inh2 31.4 | BoNT-A LC CP1 inactive | BoNTF LC inh 1 inactive | LF protease CP1 inactive
CCN(C(=O)c1cccc(S(=O)(=O)N2CCc3ccccc32)c1)C1CCS(=O)(=O)C1 (stereo not given)	none
O=C(CCS(=O)(=O)c1ccc(Cl)cc1)Nc1nc(-c2cccnc2)cs1	BoNT A protease 51 | BoNT-A LC CP1 inactive | BoNTF LC inh 1 inactive | LF protease CP1 inactive
CCc1ccc(-c2cc(C(F)(F)F)n3nc(C(=O)Nc4c(C)nn(Cc5ccc(F)cc5)c4C)cc3n2)s1	BoNT A protease 32.7 | BoNT-A LC CP1 inactive | BoNTF LC inh 1 inactive | LF protease CP1 inactive
CCc1cc(=O)oc2c(CN3CCN(C)CC3)c(O)ccc12	none
CS/C(Nc1cc(Cl)ccc1Cl)=C(/C#N)C(=O)c1ccco1	BoNT-F LC inh inconclusive
COc1ccc(C2=NOC(COc3ccc4c(C)cc(=O)oc4c3)C2)c(OC)c1 (stereo not given)	Anthrax LF inh2 inconclusive
COc1ccc(S(=O)(=O)N(C)C[C@H]2Oc3c(NC(=O)C4CCCCC4)cccc3C(=O)N([C@H](C)CO)C[C@@H]2C)cc1	none
CCCCOc1ccc(C(=O)CCN2CCOCC2)cc1	none | BoNT-A LC CP1 inactive | BoNTF LC inh 1 inactive | LF protease CP1 inactive
COc1cccc(CN(CC(=O)NC2CCCC2)C(=O)c2csnn2)c1	none
CC(C)=CC1C(C(=O)NCCOc2ccccc2)C1(C)C (stereo not given)	BoNT-F LC inh 35.4 | BoNT-A LC CP1 inactive | BoNTF LC inh 1 inactive | LF protease CP1 inactive
COc1ccc(-n2c(SCCNCCO)nc3sc4c(c3c2=O)CCCC4)cc1	none
N#Cc1ccc(S(=O)(=O)NC2CCCCNC2=O)cc1 (stereo not given)	BoNT-F LC inh 42 | BoNT-A LC CP1 inactive | BoNTF LC inh 1 inactive | LF protease CP1 inactive
OC(CNCCc1ccc(C(F)(F)F)cc1)COC(c1ccccc1)c1ccccc1 (stereo not given)	none
Cn1c(SCc2ccc([N+](=O)[O-])cc2)nnc1-c1cccnc1	none
O=C1CC(N2CCN(c3ccc(Cl)cc3)CC2)C(=O)N1c1ccc(F)cc1 (stereo not given)	BoNT-F LC inh 56.5 | BoNT-A LC CP1 inactive | BoNTF LC inh 1 inactive | LF protease CP1 inactive
OC(CNCc1ccccc1F)COc1cccc2ccccc12 (stereo not given)	BoNT-F LC inh 35.4 | BoNT-A LC CP1 inactive | BoNTF LC inh 1 inactive | LF protease CP1 inactive
COCC(C)n1c(SCC(=O)NC(=O)NCc2ccccc2)nc2ccccc2c1=O (stereo not given)	none
C=C(C1=CCN(S(=O)(=O)C(C)(C)C)[C@@H]1CCO)c1ccccc1	none
COc1ccc(-c2noc(C3CCCN(C(=O)c4c(F)cccc4F)C3)n2)cc1OC (stereo not given)	none
COCC1CCN(C(=O)c2ccc3nc(Cc4cccc(Cl)c4)oc3c2)CC1	none
CCCCCOc1ccc(C(=O)NC(C(=O)O)C(C)C)cc1 (stereo not given)	BoNT-F LC inh 38.8, BoNT A protease inconclusive | BoNT-A LC CP1 inactive | BoNTF LC inh 1 inactive | LF protease CP1 inactive
CCOC(=O)CSc1nc2sc3c(c2c(=O)n1-c1ccc(OCC)cc1)CCN(C)C3	BoNT A protease 53 | BoNT-A LC CP1 inactive | BoNTF LC inh 1 inactive | LF protease CP1 inactive
CCN(CC)CCCNC(=O)CC1Oc2ccc(C)cc2NC1=O (stereo not given)	none
CCC(C)c1cc(S(=O)(=O)N2CCOCC2)ccc1OC (stereo not given)	BoNT-F LC inh 44 | BoNT-A LC CP1 inactive | BoNTF LC inh 1 inactive | LF protease CP1 inactive
O=C(O)CCCC(=O)Nc1cccc([N+](=O)[O-])c1	none
Cc1ccc(NC(=O)c2ccc(NCCN)c([N+](=O)[O-])c2)cc1	none
CCCCn1c(N)c(N(CC(C)C)C(=O)C2CCN(S(=O)(=O)c3ccc(C)cc3C)CC2)c(=O)[nH]c1=O	none (no result: Autofluor counter, BoNT-F LC inh, Anthrax LF inh2, BoNT A protease)
COc1c(C)cccc1C(=O)NCc1ccc2c(c1)OCO2	BoNT-F LC inh 35.6 | BoNT-A LC CP1 inactive | BoNTF LC inh 1 inactive | LF protease CP1 inactive
[O-][N+](=C(c1ccccc1)c1ccccc1)c1ccccc1	none
CCn1c(SCC(=O)c2c[nH]c3ccccc23)nc2cc(S(=O)(=O)N3CCOCC3)ccc21	BoNT A protease 48.9 | BoNT-A LC CP1 inactive | BoNTF LC inh 1 inactive | LF protease CP1 inactive
Cc1ccc(/C=C2\SC(=S)N(CCCC(=O)Nc3ccccn3)C2=O)cc1	none
COc1ccccc1CNc1nc(Nc2ccccc2-n2cccn2)c2sccc2n1	none (no result: MazEF act)
